From the supplement of paper PMC7411640
Counter-ions that a name gives are not always drawn.

Test system: MDA-MB-468
Assay: phospho-S6 immunofluorescence (DAPI-normalised), per-plate z-score; higher = higher phospho-S6 signal (less pathway suppression)
Conditions: 24 h
Description: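 GPCR-targeted compound library (MedChemExpress HY-L006) tested on MDA-MB-468 PTEN-null TNBC cells in 384-well plates at 0.1, 1 or 10 uM, combined with vehicle, GDC0941 450 nM or lapatinib 1 uM, for 24 h. Phospho-S6 (S240/244) immunofluorescence normalised to DAPI and expressed as a per-plate z-score; values are the mean of biological triplicates.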

Row | SMILES | phospho-S6 immunofluorescence (z-score) (co-treatment: GDC0941 450 nM) | phospho-S6 immunofluorescence (z-score) (co-treatment: lapatinib 1 uM) | phospho-S6 immunofluorescence (z-score) (co-treatment: vehicle)
1 | CC(C)[C@H](N=C(NS(=O)(=O)c1ccc(Cl)cc1)N1C[C@H](c2ccccc2)C(c2ccc(Cl)cc2)=N1)C(N)=O (compound 10 µM) | -2.11 | -0.39 | 0.1
2 | N[C@@H](COP(=O)(O)O)C(=O)O [O-Phospho-L-serine] (compound 10 µM) | 0.23 | 0.05 | -0.66
3 | Cc1ccc2c(c1CCC(=O)O)CC[C@@H](NS(=O)(=O)c1ccc(Cl)cc1)C2 [Terutroban] (compound 10 µM) | -0.9 | 0.55 | -0.1
4 | CCOc1cc(N)c(Cl)cc1C(=O)NCC1CN(Cc2ccc(F)cc2)CCO1 (configuration not stated) [Mosapride (citrate)] (compound 10 µM) | 0.76 | 0.46 | 0.79
5 | CN1Cc2c(N)cccc2C(c2ccccc2)C1 (configuration not stated) [Nomifensine (maleate)] (compound 10 µM) | -0.09 | -0.69 | -0.17
6 | COc1cccc(-c2c(C)n(Cc3c(F)cccc3C(F)(F)F)c(=O)n(C[C@H](NCCCC(=O)O)c3ccccc3)c2=O)c1F [Elagolix] (compound 10 µM) | 0.62 | -0.03 | 0.51
7 | CC(C)C[C@H](NC(=O)[C@H](CC(C)C)NC(=O)[C@H](Cc1ccccc1)NC(=O)[C@@H](N)CO)C(=O)N[C@@H](CCCN=C(N)N)C(=O)N[C@@H](CC(N)=O)C(=O)O (compound 10 µM) | -1.01 | -0.25 | 0.03
8 | CN(C)CCN1C(=O)c2cccc3cc(NC(N)=O)cc(c23)C1=O (compound 10 µM) | 1.29 | 7.09 | 0.12
9 | COc1cc(N)c(Cl)cc1C(=O)NC1CCN(CCCOc2ccc(F)cc2)CC1OC (configuration not stated) [Cisapride] (compound 10 µM) | -1.02 | -1.88 | -0.58
10 | Nc1nc(CC(=O)Nc2ccc(CCNC[C@H](O)c3ccccc3)cc2)cs1 [Mirabegron] (compound 10 µM) | 0.91 | 1.75 | 0.56
11 | CC(O)Cn1cnc2c1c(=O)n(C)c(=O)n2C (configuration not stated) [Proxyphylline] (compound 10 µM) | 0.64 | 0.19 | -0.72
12 | COc1ccc(CNC(=O)c2sc3nc(C)cc(C)c3c2N)cc1 (compound 10 µM) | -1.98 | 1.66 | 0.34
13 | O=C(Nc1ccc([N+](=O)[O-])cc1O)Nc1ccccc1Br (compound 10 µM) | -1.44 | 0.89 | -0.39
14 | CN1CC2c3ccccc3Oc3ccc(Cl)cc3C2C1 (configuration not stated) [Asenapine (hydrochloride)] (compound 10 µM) | -0.8 | -2.17 | 0
